Assay results as given in the supplement of paper PMC8387472.

Legend:
Test in all cases: fraction of 1-bp insertions among edited reads; higher = more 1-bp insertion outcomes
Conditions in all cases: mESC; 2uM; 72 h treatment, harvest day 5
[1] = compound: CCn1c(=O)c(-c2ccc(Cl)cc2Cl)cc2cnc(Nc3ccc(N4CCNCC4)c(F)c3)nc21
[2] = compound: CNc1ccc([N+](=O)[O-])c(Nc2ccc3[nH]ncc3c2)n1
Rifapentine = compound: CO[C@H]1/C=C/O[C@@]2(C)Oc3c(C)c(O)c4c(O)c(c(/C=N/N5CCN(C6CCCC6)CC5)c(O)c4c3C2=O)NC(=O)/C(C)=C\C=C\[C@H](C)[C@H](O)[C@@H](C)[C@@H](O)[C@@H](C)[C@H](OC(C)=O)[C@@H]1C [Rifapentine]
[3] = compound: COc1ccccc1-c1cc(Nc2cccc(CS(N)(=O)=O)c2)ncn1
[4] = compound: C[C@@H]1CN(CC(=O)Nc2ccc3c(c2)Cc2cccc(-c4cc(=O)cc(N5CCOCC5)o4)c2S3)C[C@H](C)O1
[5] = compound: Cc1cc(C)nc(SCC(=O)Nc2ncc(Cc3cccc4ccccc34)s2)n1
[6] = compound: Cc1ccc(C(=O)NCCCCCC(=O)Nc2ccccc2N)cc1
[7] = compound: Cc1cccc(CC(=O)N2CCc3c2ccc(-c2cn(C)c4ncnc(N)c24)c3F)n1
[8] = compound: NC(=O)c1ccc2nc(-c3ccc(Oc4ccc(Cl)cc4)cc3)[nH]c2c1 [Chk 2 inhibitor II (BML-277)]
Tucidinostat (Chidamide) = compound: Nc1cc(F)ccc1NC(=O)c1ccc(CNC(=O)/C=C/c2cccnc2)cc1 [Tucidinostat (Chidamide)]

Target	fraction of 1-bp insertions among edited reads [1]	fraction of 1-bp insertions among edited reads [2]	fraction of 1-bp insertions among edited reads (Rifapentine)	fraction of 1-bp insertions among edited reads [3]	fraction of 1-bp insertions among edited reads [4]	fraction of 1-bp insertions among edited reads [5]	fraction of 1-bp insertions among edited reads [6]	fraction of 1-bp insertions among edited reads [7]	fraction of 1-bp insertions among edited reads [8]	fraction of 1-bp insertions among edited reads (Tucidinostat (Chidamide))
19.0 (DMSO control at this site: 1-bp insertion 0.121, MH deletion 0.101, edited 0.057) TCTGCAGGGGTCGGAACCCGGGGGCTAGGGCTATCCCGGGGGCTAGGGCTATTAGCGAACC	0.131	0.0931	0.103	0.0834	0.27	0.0666	0.123	0.087	0.0625	0.116
40.0 (DMSO control at this site: 1-bp insertion 0.072, MH deletion 0.192, edited 0.189) GCGAATCAACTGTTCAACAACAGCAGCAGCCACCTGGAGGACTACAGTGGCCTGTCCGTGT	0.0675	0.0835	0.0737	0.076	0.124	0.0746	0.0721	0.0741	0.0639	0.0778
35.0 (DMSO control at this site: 1-bp insertion 0.01, MH deletion 0.72, edited 0.098) CCACTTTTAGAGAGGGTGAAAATCATCAGTTATCATCAGGGCAACAAATTGCTTTCTCCTA	0.0264	0.00485	0.0103	0.0267	0.125	0.0279	0.0384	0.0134	0.0163	0.0535
33.0 (DMSO control at this site: 1-bp insertion 0.008, MH deletion 0.771, edited 0.112) CATTAAGAGCAGCTGCCGGCCCCCAAGTGGACAGAGCTGGCCCTGCTGATTCAACAGTGCA	0.0229	0.0311	0.0305	0.0177	0.036	0.0245	0.0214	0.0211	0.0295	0.0189
7.0 (DMSO control at this site: 1-bp insertion 0.128, MH deletion 0.374, edited 0.098) TACTCAACCGAGACCTACGCGAACCGAAATCGTATGCCGGTGCGCAAGCAGGGCTGGCGTC	0.111	0.166	0.135	0.154	0.226	0.137	0.144	0.141	0.131	0.174
29.0 (DMSO control at this site: 1-bp insertion 0.084, MH deletion 0.745, edited 0.133) TTGATGAACTTCCTCTTCTTCTCATGTCTCCGGTCTCCGGTAGGCCACGTGCATGGCCACT	0.0597	0.0921	0.0712	0.106	0.339	0.0918	0.0975	0.111	0.0639	0.122
25.0 (DMSO control at this site: 1-bp insertion 0.017, MH deletion 0.774, edited 0.143) GGGCCTGAATGGTGTGGACATCTACTCGCTGGTGAGCTGGTGACTGAAAACATTCAGTGGC	0.0225	0.0261	0.0237	0.0265	0.0481	0.0281	0.0223	0.0292	0.0214	0.0363
38.0 (DMSO control at this site: 1-bp insertion 0.063, MH deletion 0.487, edited 0.17) GGGCTGGGTGCTAAAATGAGGAGCTCCAAGAAGACTGAGGTGAACCTGGAGGCCCCTGAGC	0.0578	0.0482	0.0681	0.0731	0.178	0.0549	0.0526	0.0567	0.0523	0.0633
30.0 (DMSO control at this site: 1-bp insertion 0.074, MH deletion 0.67, edited 0.142) GAGCTGGCATGAGTATTTGTGCCACATGGCTCCCACATGGCTCCACATGCAAGTTTGAAAC	0.0975	0.0866	0.0945	0.115	0.178	0.0785	0.0713	0.111	0.0722	0.1
32.0 (DMSO control at this site: 1-bp insertion 0.03, MH deletion 0.85, edited 0.898) AGAAGTCCAGGATCAGGGGGACTGGGGTCGGGAGGGTGGGGCAGGAAGGAAGCCAGAATCA	0.0112	0.0188	0.0121	0.012	0.0185	0.018	0.0164	0.0245	0.0134	0.0163
18.0 (DMSO control at this site: 1-bp insertion 0.114, MH deletion 0.789, edited 0.094) GCGCAAGTGCATAAGTTTTTCTTAAGGCGTGCCTTTAAGGCGTGCCTTTGTCGGTCCTGGA	0.0919	0.103	0.103	0.109	0.18	0.105	0.113	0.128	0.0891	0.0964
3.0 (DMSO control at this site: 1-bp insertion 0.109, MH deletion 0.149, edited 0.09) TGCTAGCGCCCCCACAAAGCGGACCAGCCAGCACTATAGGGAATAAGGCCAACTTGCACCC	0.126	0.124	0.133	0.13	0.244	0.144	0.112	0.15	0.121	0.123
26.0 (DMSO control at this site: 1-bp insertion 0.518, MH deletion 0.262, edited 0.026) AGGGCGCGCCCCACGCACTCTGCGGCAAGTCCCTCTGCGGCAAGTCCTCGGCCCGGAAGAC	0.484	0.558	0.515	0.49	0.691	0.495	0.494	0.525	0.452	0.5
46.0 TTAAGAGCAATGTTCACGCAACTTGAAATTATATCTGTGGTCTTCAAATTGTCTTTTGTCA		0.243	0.165				0.222			0.178
45.0 (DMSO control at this site: 1-bp insertion 0.017, MH deletion 0.666, edited 0.101) TTACACAGCATGAACTGCTAGGTGATGATGTCAGATTCGGTTTTACTAACTTCTCCAAAAA	0.0237	0.0246	0.0255	0.037	0.0735	0.0352	0.0235	0.0353	0.0266	0.0198
15.0 GCGCCTCCAATGACCCAGTGGGATCCTACTCCATAATGGGATCCTGGGGATTCCTCGCTCC			0.167			0.185	0.19			0.158
8.0 GCATGCGTGTTTTGGGACAATGTAGTATACATTTGGGAGGCTCTCAGCTTTTCCCAATAAA						0.418				0.257
4.0 (DMSO control at this site: 1-bp insertion 0.146, MH deletion 0.523, edited 0.125) ACGCCTTAGTGCACGAGTGACGGGATAATGTGGTCTCAGGTAATTGATAGGCTTCCAACTT	0.102	0.165	0.101	0.15	0.416	0.132	0.145	0.167	0.102	0.171
21.0 CGATTGAGAGTCAAACGGGCCAGAAAACTCCGGGAACGGGCCAGAAAACTCCGGGGCATGG		0.026	0.0143	0.0287	0.0355	0.0108	0.0393		0.0251	0.0194
